DAT uptake mod: human DAT dopamine uptake with cocaine, either direction; Q01959; 110,000 compounds, 1.3% hits; LLC-PK1 hDAT cells, [14C]-dopamine uptake with cocaine IC80; actives deviate in either direction; B-score at 10 µM;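 active = Z score or B-score, a plate-position-corrected score, falls beyond the plate's 99.7% confidence bounds, in either direction; inactive = both scores lie inside the 99.7% bounds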
ERb SRC1 inh: ER-beta (human) coactivator binding inhibition | TR-FRET ER-beta LBD / SRC1-Cy5 peptide binding; receptor agonist-loaded with 1 µM estradiol | inhibition, % at 25.6 µM | 86,000 compounds, 1.3% hits | AID 633;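 active = compounds whose percent inhibition of the receptor-coactivator binding signal exceeds about 50% in the single-dose screen, limit read from the data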
MT1-MMP txn act: activates MT1-MMP transcription; HT1080 MT1-MMP promoter luciferase reporter, luminescence, overnight; hits give high values; AID 750; activation factor at 10 µM; 86,000 compounds, 0.16% hits;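 active = activation factor of at least 2 for MT1-MMP transcription at 10 µM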
ERa SRC1 pot: ER-alpha (human) coactivator binding potentiation; P03372; TR-FRET ERalpha-LBD/SRC-Cy5 coactivator binding, 2 h; 100 = basal binding, no effect; coactivator binding (% of control), % at 25.6 µM; 86,000 compounds, 1.3% hits; in the data active = activity above about 200%;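 note: binding measured in presence of low estradiol as agonist stimulus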
ERa SRC1 inh: ER-alpha (human) coactivator binding inhibition; P03372; TR-FRET ER-alpha LBD / SRC-1 peptide, estradiol-bound; inhibition, % at 25.6 µM; 86,000 compounds, 1.7% hits; AID 629; in the data active = inhibition above about 50%
Hits are given with their value; [ ] = remark or other dose. The list is not random: actives were taken first. Their share in the collection is about 3.8%.

CC(C)n1c(SCc2ccc(Cl)cc2)nc2c1c(=O)[nH]c(=O)n2C was read as DAT uptake mod -3.05, ERb SRC1 inh inactive, MT1-MMP txn act inactive, ERa SRC1 pot inactive and ERa SRC1 inh inactive.
`C=CCn1c(C)cc(C(=O)CSc2n[nH]c(N)n2)c1C` gave DAT uptake mod inactive, ERb SRC1 inh inactive, MT1-MMP txn act inactive, ERa SRC1 pot inactive and ERa SRC1 inh inactive.
For CCOc1ccccc1N1CCN(S(=O)(=O)c2ccc3c4c(cccc24)C(=O)N3)CC1 the results were DAT uptake mod inactive, ERb SRC1 inh 55.6[fluorescence artefact?], MT1-MMP txn act inactive, ERa SRC1 pot inactive and ERa SRC1 inh inactive.
Cc1ccc(-c2csc(NC(=O)c3cccc(S(=O)(=O)N4CCN(C)CC4)c3)n2)cc1 was read as DAT uptake mod inactive, ERb SRC1 inh inactive, MT1-MMP txn act inactive, ERa SRC1 pot inactive and ERa SRC1 inh inactive.
CC(=O)c1ccc(OCC(O)COc2ccc(C(C)=O)cc2)cc1 was read as DAT uptake mod inactive and MT1-MMP txn act inactive.
CC(C)C(=O)NCCc1nc(-c2ccccc2Cl)no1 was read as DAT uptake mod inactive.
COCc1c(Br)c(C)[nH]c(=O)c1C#N was read as DAT uptake mod 1.6, ERb SRC1 inh inactive, MT1-MMP txn act inactive, ERa SRC1 pot inactive and ERa SRC1 inh inactive.
For O=c1[nH]c2ccc(Cl)cc2c(-c2ccccc2)c1SC(=S)N1CCCCC1 the results were DAT uptake mod 3.42, ERb SRC1 inh inactive, MT1-MMP txn act inactive, ERa SRC1 pot inactive and ERa SRC1 inh inactive.
O=C(O)[C@H](CO)Nc1ncnc2sc3c(c12)CCC3 was read as ERb SRC1 inh inactive, MT1-MMP txn act inactive, ERa SRC1 pot inactive and ERa SRC1 inh inactive.
`CC1=C(C(=O)OCc2ccccc2)C(c2ccccc2OC(=O)c2ccc(I)cc2)NC(=O)N1CCCC(=O)O` (stereo not drawn) gave MT1-MMP txn act inactive.
`CCOC(=O)c1ccc(NC(=O)N2CCc3ccccc32)cc1` gave DAT uptake mod inactive, ERb SRC1 inh inactive, MT1-MMP txn act inactive, ERa SRC1 pot 241[fluorescence artefact?] and ERa SRC1 inh inactive.
Screening CCNC(=S)NC1CC2CCCC(C1)N2Cc1ccco1 (stereo not drawn) returned DAT uptake mod inactive.
Screening CC(C)Nc1ccc(C(CC(N)=O)NC(=O)Cc2ccc(Cl)cc2)cc1[N+](=O)[O-] (stereo not drawn) returned DAT uptake mod inactive.
For CCOC(=O)c1c(C)oc2ccc(NS(=O)(=O)c3cccs3)cc12 the results were DAT uptake mod inactive, ERb SRC1 inh inactive, MT1-MMP txn act inactive, ERa SRC1 pot inactive and ERa SRC1 inh inactive.
`C=CCNC(=O)c1ccccc1NC(=O)c1ccc(Cl)c(S(=O)(=O)Nc2ccccc2)c1` gave DAT uptake mod inactive.
For O=C1c2ccccc2CC1(Cc1ccccc1)Cc1ccccc1 the results were DAT uptake mod inactive, ERb SRC1 inh inactive, MT1-MMP txn act inactive, ERa SRC1 pot 279 and ERa SRC1 inh inactive.
COc1cc([N+](=O)[O-])cc(CN2CCCCC2)c1O was read as DAT uptake mod -1.2.
Screening CCN(CC)C(=O)CC(c1cc(OC)c(OC)c(OC)c1)c1c(OC)cc(OC)c2c(-c3ccccc3)cc(=O)oc12 (stereo not drawn) returned DAT uptake mod inactive.
Cc1noc(C)c1CSc1nnc(-c2ccccc2)n1N was read as DAT uptake mod -8.6, ERb SRC1 inh inactive, ERa SRC1 pot inactive and ERa SRC1 inh inactive.
Screening Cc1n[nH]c(C)c1S(=O)(=O)N(CC(=O)N1CCc2ccccc21)c1ccc(C(C)C)cc1 returned DAT uptake mod inactive, ERb SRC1 inh 50.3, MT1-MMP txn act inactive, ERa SRC1 pot inactive and ERa SRC1 inh 54.2[fluorescence artefact?].
For CC1=NOC(=O)/C1=C/c1ccc(-c2ccc(Cl)cc2)o1 the results were DAT uptake mod inactive, ERb SRC1 inh inactive, MT1-MMP txn act inactive, ERa SRC1 pot inactive and ERa SRC1 inh 64[fluorescence artefact?].
For Cc1cc(NC(=O)c2ccc(Cn3nc(C)c(Br)c3C)o2)no1 the results were DAT uptake mod inactive, ERb SRC1 inh inactive, MT1-MMP txn act inactive, ERa SRC1 pot inactive and ERa SRC1 inh inactive.
For CCOc1cc(C(=O)OCC(=O)NCc2ccco2)cc(OCC)c1OCC the results were DAT uptake mod inactive, ERb SRC1 inh inactive, MT1-MMP txn act inactive, ERa SRC1 pot inactive and ERa SRC1 inh 57[fluorescence artefact?].
For Cc1cc(C)c2c(=O)[nH]c(SCC(=O)c3ccc(C(C)C)cc3)nc2n1 the results were DAT uptake mod inactive, ERb SRC1 inh inactive, MT1-MMP txn act inactive, ERa SRC1 pot 558[fluorescence artefact?] and ERa SRC1 inh inactive.
